Most compounds without a hit are left out; they make up all but 2.4% or so of the library.
Pol beta inh – inhibitors of human DNA polymerase beta | P06746 | Pol beta primer extension/strand displacement, fluorescence kinetic | Potency, µM (doses to about 114 µM), actives largely listed as inhibitors | 340,000 compounds, 1.3% hits | AID 485314
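Kinetic readout of DNA synthesis with strand displacement by Pol beta. Compound and 10 nM enzyme sit 15 min at room temperature; 50 nM substrate starts the reaction, read immediately and at 10 min.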
POLI inh – DNA polymerase iota (human) inhibition; Q9UNA4; 390,000 compounds, 1% hits; Potency, µM (highest dose often 115 µM), hits mostly inhibitors; Pol iota fluorescent replication assay, 10 min
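Fluorescent replication assay read twice, at 0 min and 10 min after adding 50 nM (final) substrate. Enzyme (10 nM) and compounds were first incubated 15 min at room temperature; enzyme-free buffer wells were negative controls.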
Pol eta inh – inhibitors of human DNA polymerase eta. recombinant Pol eta, fluorescent DNA replication assay. AID 588591. Q9Y253. 390,000 compounds, 1.2% hits. Potency, µM (top dose mostly 114 µM), actives largely listed as inhibitors
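Fluorescent replication assay: 50 nM final substrate added after a 15 min room-temperature compound preincubation with 10 nM enzyme. Signal taken at 0 min and again at 10 min.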
Pol kappa inh – blocks human DNA polymerase kappa activity; Q9UBT6; purified Pol kappa, fluorescent DNA synthesis assay, 10 min; Potency, µM (titrated, usually from 107 µM), actives largely listed as inhibitors; 400,000 compounds, 0.53% hits; AID 588579
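10 nM Pol kappa preincubated 15 min at room temperature with compounds, then reaction started with substrate at 50 nM final. Fluorescence read kinetically at 0 and 10 min; buffer-only wells served as negative control.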
WRN helicase inh-1 – WRN helicase (human) inhibition; WRN helicase unwinding, fluorescent forked duplex, kinetic; AID 651768; 360,000 compounds, 0.46% hits; Potency, µM (highest dose often 114 µM), hits mostly inhibitors; Q14191; note: nearly all actives have a fitted effect of over 55% in size
Target sequence (Q14191 whole entry, looked up): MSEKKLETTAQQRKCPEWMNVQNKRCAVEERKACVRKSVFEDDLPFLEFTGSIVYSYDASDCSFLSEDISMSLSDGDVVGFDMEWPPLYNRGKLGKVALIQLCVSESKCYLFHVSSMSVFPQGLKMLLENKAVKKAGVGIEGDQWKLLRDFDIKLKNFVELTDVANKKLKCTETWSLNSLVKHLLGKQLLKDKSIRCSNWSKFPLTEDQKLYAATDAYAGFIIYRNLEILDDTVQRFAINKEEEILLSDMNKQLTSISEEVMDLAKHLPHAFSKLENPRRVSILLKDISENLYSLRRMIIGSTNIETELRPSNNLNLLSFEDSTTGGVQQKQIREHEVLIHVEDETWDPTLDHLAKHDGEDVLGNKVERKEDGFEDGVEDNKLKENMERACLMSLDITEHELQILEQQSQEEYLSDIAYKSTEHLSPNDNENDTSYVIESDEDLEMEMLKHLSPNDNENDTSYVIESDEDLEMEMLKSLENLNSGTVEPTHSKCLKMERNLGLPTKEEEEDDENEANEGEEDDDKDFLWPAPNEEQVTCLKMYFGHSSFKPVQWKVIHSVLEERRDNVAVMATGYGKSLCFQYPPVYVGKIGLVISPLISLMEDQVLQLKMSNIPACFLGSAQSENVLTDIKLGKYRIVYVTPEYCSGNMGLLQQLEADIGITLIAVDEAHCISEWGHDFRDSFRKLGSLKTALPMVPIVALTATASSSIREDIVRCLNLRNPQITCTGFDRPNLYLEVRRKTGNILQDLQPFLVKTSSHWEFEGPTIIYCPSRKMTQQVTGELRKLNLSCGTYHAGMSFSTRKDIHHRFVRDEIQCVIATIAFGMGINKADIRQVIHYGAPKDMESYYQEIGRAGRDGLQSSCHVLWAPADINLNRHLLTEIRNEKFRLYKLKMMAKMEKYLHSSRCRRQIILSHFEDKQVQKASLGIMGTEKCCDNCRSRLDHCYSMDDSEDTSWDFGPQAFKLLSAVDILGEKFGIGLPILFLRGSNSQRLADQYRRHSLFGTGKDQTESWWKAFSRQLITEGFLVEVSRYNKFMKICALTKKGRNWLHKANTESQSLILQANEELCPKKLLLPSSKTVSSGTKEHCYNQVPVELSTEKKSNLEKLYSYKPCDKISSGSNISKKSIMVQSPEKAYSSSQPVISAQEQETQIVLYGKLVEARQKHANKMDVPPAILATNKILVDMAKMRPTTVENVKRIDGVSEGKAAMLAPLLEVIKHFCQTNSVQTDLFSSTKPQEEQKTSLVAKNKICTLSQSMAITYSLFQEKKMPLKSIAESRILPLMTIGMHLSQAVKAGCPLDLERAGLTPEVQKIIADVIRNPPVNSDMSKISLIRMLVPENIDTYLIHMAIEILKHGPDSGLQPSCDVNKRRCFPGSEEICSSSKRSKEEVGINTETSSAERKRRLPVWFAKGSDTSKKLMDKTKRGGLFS
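Enzyme (20 nM final) and test compound sit together 15 min at room temperature before substrate addition. Substrate is a single-forked duplex oligonucleotide (100 nM) labelled with fluorophore and quencher, with 2 mM ATP; helicase unwinding raises red fluorescence, read kinetically.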
FEN1 inh – human FEN1 inhibition; Recombinant FEN1 flap cleavage, fluorescence, 15 min; 390,000 compounds, 0.35% hits; Potency, µM (doses to about 114 µM), hits mostly inhibitors; P39748; note: nearly all actives have a fitted effect of over 65% in size
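Enzyme 10 nM, 15 min RT preincubation with compound; start with substrate 50 nM final; reads at 0 and 15 min; qHTS titration, four-parameter Hill fit.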
WRN helicase inh-2 – WRN helicase inhibition, cherry-pick retest | 610 compounds, 63% hits | Potency, µM (highest dose often 57.1 µM), actives largely listed as inhibitors | WRN helicase DNA unwinding, fluorescence kinetic | shares compounds with WRN helicase inh-1 | AID 720497; note: nearly all actives have a fitted effect of over 65% in size
TO displacement – DNA binding via thiazole orange displacement; shares compounds with WRN helicase inh-1; thiazole orange DNA binding displacement, fluorescence; Potency, µM (highest dose often 57.1 µM), usual class: inhibitors; 610 compounds, 10% hits; AID 720499;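 note: drop in dye fluorescence marks compound binding to DNA; nearly all actives have a fitted effect of over 60% in size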
BLM counter – blocks human BLM helicase in WRN counterscreen | shares compounds with WRN helicase inh-1 | Potency, µM (series often up to 57.1 µM), actives largely listed as inhibitors | AID 720503 | Recombinant BLM helicase DNA unwinding, red fluorescence | 610 compounds, 60% hits; note: nearly all actives have a fitted effect of over 60% in size
Numbers stand for hits; i = inactive; ? = inconclusive; nt = not tested or not shown; [ ] = remark or other dose. Calls come from the whole dose curve; as a rule, active = well fitted curve in the direction sought with a large enough effect; inconclusive = small, poorly fitted or top-dose-only effect, or another doubt; inactive = no such curve, though single readings can be large; an effect the other way counts as inactive or inconclusive.

SMILES	Pol beta inh	POLI inh	Pol eta inh	Pol kappa inh	WRN helicase inh-1	FEN1 inh	WRN helicase inh-2	TO displacement	BLM counter
Cc1ccc(N2C(=O)CS(=O)C(c3ccccc3)C2=O)cc1C (centres undefined)	i	?	i	i	35.5µM	?	?	i	?
COc1cc(/C=N/NC(=O)c2ccc3c(c2)OCCO3)c(Br)c(Br)c1O	?	?	?	89.1µM	?	?	?	i	?
COc1ccc([C@]23Cc4c(ccc5ccccc45)C(O2)C2=C(CCCC2=O)O3)cc1	i[22.9 µM]	nt	nt	nt	nt	nt	nt	nt	nt
Cc1cc(C)nc(/N=c2/ssnc2Cl)c1	i	i	i	i	i	i	nt	nt	nt
COc1ccc(-c2csc(NC(=S)NC(=O)c3cccs3)n2)cc1OC	?	?	20µM	i	?	i	?	?	?
CCn1c(NC(C)=O)c(-c2ccccc2Cl)c(=O)c2ccccc21	i	i	i	i	i	i	nt	nt	nt
CC[n+]1c(/C=C/C=C/N(C(C)=O)c2ccccc2)sc2ccccc21	i	?	?	i	50.1µM	?	24.1µM	i	i
CCOC(=O)C1=C(CC)OC(N)=C(C#N)C1c1cccs1 (centres undefined)	i	i	i	i	i	i	nt	nt	nt
COc1ccc(NC(=O)/C(Cl)=C(/Cl)S(=O)Cc2ccccc2)cn1 (centres undefined)	i	31.6µM	i	i	31.6µM	i	?	i	i
O=C(/C=C/c1cccs1)Nc1scc(-c2ccccc2)c1C(=O)O	?	2.51µM	79.4µM	i	31.6µM	?	?	i	21.5µM
O=C(Cc1ccc([N+](=O)[O-])cc1)NCc1ccc2c(c1)OCO2	i	i	i	i	i	i	nt	nt	nt
CCCCCCCCCCCC(=O)NC(Cc1ccc(OC)c([N+](=O)[O-])c1)C(=O)O (centres undefined)	i	i	i	i	i	i	nt	nt	nt
C=CCn1c(SCC(=O)c2ccc(O)c(O)c2)nnc1-c1ccccc1OC	?	50.1µM	25.1µM	?	?	i	15.2µM	i	12.1µM
COc1cc(/C=C2/SC(=S)N(CC(=O)O)C2=O)ccc1OC(=O)c1cccs1	i	?	?	i	?	i	?	i	i
Cc1sc2c3ccsc3ccc2[n+]1C	i	i	i	i	?	i	i	i	?
COc1ccc(OC)c2sc(NC(=O)c3ccc(S(=O)(=O)N4CCCC4)cc3)nc12	i	i	i	i	nt	i	nt	nt	nt
COc1ccc(CN(C#N)c2nc(SC)nc(N(C)C)n2)cc1	i	89.1µM	?	?	100µM	?	i	i	i
O=C1ON=C(c2ccc([N+](=O)[O-])cc2)/C1=C/c1ccccc1O	i	?	?	i	?	i	i	i	i
O=C(Nc1cccc(C(=O)Nc2cccc(Br)c2)c1)c1ccccc1	i	i	i	i	i	i	nt	nt	nt
CCc1sc(C(C2C(=O)CC(C)(C)CC2=O)C2C(=O)CC(C)(C)CC2=O)cc1[N+](=O)[O-]	?	?	?	i	31.6µM	i	21.5µM	19.2µM	21.5µM
CCOc1ccc(S(=O)(=O)Nc2ccc(C(=O)NN)cc2)cc1	i	i	i	i	i	i	nt	nt	nt
COc1cc(/C=N/Nc2nc(Nc3ccccc3)nc(-n3nc(C)cc3C)n2)cc(OC)c1OC	i	i	i	i	?	i	6.81µM	i	2.71µM
CCOC(=O)c1cnc2c([N+](=O)[O-])cnn2c1C	i	i	i	i	i	i	nt	nt	nt
C/C=C/c1ccc(OCCCNC(C)CC)c(OC)c1 (centres undefined)	i	i	i	i	?	i	i	i	i
COc1cc(/C=C2/SC(=S)N(Cc3ccccc3)C2=O)cc(Cl)c1O	39.8µM	i	?	i	i	?	1.52µM	?	2.71µM
SMILES	Pol beta inh	POLI inh	Pol eta inh	Pol kappa inh	WRN helicase inh-1	FEN1 inh	WRN helicase inh-2	TO displacement	BLM counter
CCCCNC(=O)C1c2ccccc2Oc2ccccc21	i	i	i	i	i	i	nt	nt	nt
O=C(O)C(O)c1ccccc1 (centres undefined)	i	i	i	nt	i	i	nt	nt	nt
COc1ccc(-c2nnc(Nc3nc4c(OC)cccc4s3)o2)cc1	31.6µM	?	79.4µM	35.5µM	44.7µM	?	9.61µM	i	7.64µM
CCN1/C(=C/c2ccc3cc(C)ccc3[n+]2C)Sc2ccc3sccc3c21	i	?	?	i	89.1µM	?	0.341µM	0.215µM	0.681µM
NC(=O)COc1ccc(/C=C2\C(=O)ON=C2c2ccccc2)cc1	nt	i	i	i	39.8µM	i	19.2µM	?	?
COC(=O)c1sc(NC(=O)c2ccc(Cn3cc(Cl)cn3)o2)c(C#N)c1C	?	?	?	?	?	i	i	i	?
COc1ccc(OC)c(NC(=O)COC(=O)CCc2nc3ccccc3c(=O)[nH]2)c1	nt	i	i	i	?	i	?	i	?
CCn1nc(C(=O)OCC(=O)Nc2ncc(Cl)c(C)c2Cl)c2ccccc2c1=O	i	?	?	i	?	i	i	i	?
O=C(N/N=C/c1ccc(O)c(Br)c1)c1cc2c(ccc3ccccc32)o1	i	i	i	i	i	i	nt	nt	nt
CCc1cccc(OCCOCCN2CCCC2)c1	i	i	i	i	i	i	nt	nt	nt
COc1cc(/C=N/NC(=O)c2cc(C3CC3)[nH]n2)ccc1O	i	i	i	i	i	i	nt	nt	nt
CCn1c(CSc2n[nH]c(N)n2)nc2cc(C(=O)O)ccc21	?	50.1µM	?	i	89.1µM	i	24.1µM	i	24.1µM
COc1ccc(CCNC(=O)c2ccc(Cl)cc2)cc1OC	i	i	i	i	i	i	nt	nt	nt
c1ccc(-c2nn3c(Cn4nnc5ccccc54)nnc3s2)cc1	i	i	i	i	i	i	nt	nt	nt
COCCN1C(=O)/C(=C/c2ccc(OCc3ccc(C(=O)O)cc3)c(OC)c2)SC1=Nc1ccccc1	50.1µM	i	28.2µM	i	?	i	27.1µM	?	27.1µM
O=C(Cc1cccs1)Nc1ccccc1F	i	i	i	i	i	i	nt	nt	nt
Cc1ccc(S(=O)(=O)N(CC(=O)Nc2cccnc2)c2ccccc2C)cc1	i	i	i	i	i	i	nt	nt	nt
COc1cccc(/C=N/NC(=O)c2ccc3nc[nH]c3c2)c1	?	i	i	i	i	i	nt	nt	nt
